Screening data: PubChem, National Center for Advancing Translational Sciences (NCATS)
Most compounds without a hit are left out; they make up all but 0.37% or so of the library.
Vif-A3G inh – qHTS for Inhibitors of Vif-A3G Interactions: qHTS | HeLa A3G-eYFP + Vif (tagged APOBEC3G with the HIV-1 protein that degrades it), YFP fluorescence, overnight | Potency, µM (highest dose often 46.1 µM), actives largely listed as inhibitors | 0.076% of 410,000 active | AID 602310, 2012; note: nearly all actives have a fitted effect of over 60% in size
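HeLa cells stably expressing Vif and C-terminally eYFP-tagged A3G, seeded overnight at 37 deg C, then exposed to compound by pintool overnight at 37 deg C. Rise in yellow fluorescence (Ex 488/Em 500-530, Acumen) marks blocked Vif-driven A3G degradation.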
Epigenetic reg – Quantitative High-Throughput Screen for Regulators of Epigenetic Control | murine LDR cells, GFP reporter derepression, 30 h | Potency, µM (top dose mostly 53.9 µM), actives largely listed as activators | 0.2% of 280,000 active | AID 1865, 2009; note: nearly all actives have a fitted effect of over 60% in size
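Murine LDR cells bearing a silenced CMV-driven GFP reporter were exposed to compound for 30 h at 37 C. After PBS washes, GFP-positive cells (20-120 um objects) counted by laser-scanning microplate cytometry.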
Vif-APOBEC3F blk – qHTS for Inhibitors of Vif-A3F Interactions: qHTS. HeLa A3F-eYFP + Vif (tagged APOBEC3F with the HIV-1 protein that degrades it), YFP fluorescence increase. Potency, µM (highest dose often 46.1 µM). 0.2% of 390,000 active; note: nearly all actives have a fitted effect of over 65% in size
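Fluorescence increase (Ex 488/Em 500-530) after overnight compound treatment at 37 deg C flags inhibition of Vif-driven A3F-eYFP loss in stable HeLa A3F-eYFP/Vif cells seeded overnight beforehand.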
TSG101-PTAP inh – qHTS Assay for Iinhibitors of HIV-1 Budding by Blocking the Interaction of PTAP/TSG101 | Fluorescence polarization, FITC-PTAP peptide / Tsg101 binding | Potency, µM (series often up to 115 µM), usual class: inhibitors | Tumor susceptibility gene 101 protein (Homo sapiens), Q99816 | 340,000 tested, under 10 active; active = well fitted inhibition curve with a large enough effect in the main read-out, with a control signal flat, not every such curve was filed as active; inconclusive = small, poorly fitted or top-dose-only effect, or effect the other way, or a change in a side signal; inactive = no such curve, though single readings can be large or run the other way
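Fluorescence anisotropy tracks displacement of a FITC-tagged PTAP peptide (50 nM) from the Tsg101 binding domain (10 uM), following a 20 min room-temperature incubation at pH 7.5.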
CBFb RUNX1 block – qHTS Assay for Compounds Blocking the Interaction Between CBF-beta and RUNX1 for the Treatment of Acute Myeloid Leukemia. Runt-related transcription factor 1 (Homo sapiens) + Core-binding factor subunit beta …. 230,000 tested, under 10 active. Potency, µM (doses to about 59.8 µM), hits mostly inhibitors. AlphaScreen CBFb-His/RUNX1-biotin binding, biochemical
Target sequence (Q01196 whole entry, looked up): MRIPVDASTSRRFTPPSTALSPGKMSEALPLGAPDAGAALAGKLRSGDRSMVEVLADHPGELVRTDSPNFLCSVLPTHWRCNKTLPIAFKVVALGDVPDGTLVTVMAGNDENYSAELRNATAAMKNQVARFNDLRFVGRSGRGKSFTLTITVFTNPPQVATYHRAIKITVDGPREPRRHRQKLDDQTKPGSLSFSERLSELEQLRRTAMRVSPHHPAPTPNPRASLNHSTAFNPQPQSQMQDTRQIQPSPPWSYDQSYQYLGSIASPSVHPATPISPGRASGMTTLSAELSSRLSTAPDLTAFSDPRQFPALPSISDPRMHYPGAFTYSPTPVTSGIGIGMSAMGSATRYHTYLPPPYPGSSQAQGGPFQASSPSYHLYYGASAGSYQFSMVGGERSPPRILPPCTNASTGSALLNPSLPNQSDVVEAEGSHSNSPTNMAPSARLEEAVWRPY
Target sequence (Q13951 whole entry, looked up): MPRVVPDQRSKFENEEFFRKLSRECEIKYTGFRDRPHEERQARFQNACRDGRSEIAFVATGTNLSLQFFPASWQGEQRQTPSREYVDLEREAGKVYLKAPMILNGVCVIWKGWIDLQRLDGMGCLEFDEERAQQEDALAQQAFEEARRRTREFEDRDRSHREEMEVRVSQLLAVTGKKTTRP
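His-tagged CBF-beta and biotinylated RUNX1 (30 nM each) were premixed 20 min at room temperature, exposed to compound for 15 min, then given nickel-chelate and streptavidin AlphaScreen beads (50 ng each). After 90 min, AlphaScreen signal was read.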
MBNL1 CUG block – qHTS Assay for Inhibitors of MBNL1-poly(CUG) RNA binding; AID 2675, 2010; Potency, µM (doses to about 57.5 µM), actives largely listed as inhibitors; Muscleblind-like protein 1 (Homo sapiens), Q9NR56; TR-FRET MBNL1-His/biotin-(CUG)12 binding, 665/545 ratio; 0.036% of 280,000 active; active = well fitted inhibition curve with a large enough effect in the signal ratio, with a control signal flat, not every such curve was filed as active; inconclusive = small, poorly fitted or top-dose-only effect, or effect the other way, or a change in a side signal; inactive = no such curve, though single readings can be large or run the other way; the % refers to the signal ratio
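TR-FRET between His-tagged MBNL1 and biotin-(CUG)12 RNA, detected with Tb anti-His antibody (0.055 ng/ul) and streptavidin-XL665 (5 nM), 60 min at room temperature. Compounds titrated 92 nM to 58 uM; 665/545 nm ratio normalized to buffer and complex controls.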
Each line names hits and unclear results; the compound was inactive in the other large screens. Unless noted, calls come from the whole dose curve; as a rule, active = well fitted curve in the direction sought with a large enough effect; inconclusive = small, poorly fitted or top-dose-only effect, or another doubt; inactive = no such curve, though single readings can be large; an effect the other way counts as inactive or inconclusive.

S=c1ncc2n[nH]nc2[nH]1	none (no result: Epigenetic reg, Vif-APOBEC3F blk, TSG101-PTAP inh, CBFb RUNX1 block, MBNL1 CUG block)
COc1ccc(CNC(=O)CSc2ncc3c(n2)-c2cc(Cl)ccc2N(Cc2ccccc2)S3(=O)=O)cc1OC	Epigenetic reg 22.4µM (no result: TSG101-PTAP inh, CBFb RUNX1 block, MBNL1 CUG block)
COc1cc2nc3c(c([Si](C)(C)C(C)(C)C)c2cc1OC)Cn1c-3cccc1=O	Epigenetic reg 7.94µM (no result: Vif-A3G inh, Vif-APOBEC3F blk, TSG101-PTAP inh, MBNL1 CUG block)
COc1cc(C(=O)Nc2nnc(S(=O)(=O)N(C)c3ccccc3)s2)cc(OC)c1OC	Epigenetic reg 10µM (no result: TSG101-PTAP inh, CBFb RUNX1 block, MBNL1 CUG block)
O=c1[nH]c2ccccc2nc1/C=C(\O)c1cccs1	Vif-A3G inh inconclusive, Epigenetic reg 22µM, Vif-APOBEC3F blk 10µM, TSG101-PTAP inh inconclusive, MBNL1 CUG block inconclusive
CCc1ccc(N=Nc2ccc(O)c3[nH]cnc23)cc1	Vif-A3G inh inconclusive, Vif-APOBEC3F blk 8.9µM (no result: Epigenetic reg, CBFb RUNX1 block, MBNL1 CUG block)
O=S(=O)(Nc1nc2ccccc2nc1N1CCc2ccccc2C1)c1ccc(Br)cc1	Vif-APOBEC3F blk 22µM (no result: MBNL1 CUG block)
Cc1ccc(NC2=C([N+](=O)[O-])CS(=O)(=O)C2)cc1	none
COc1cc(C(=O)Nc2nnc(S(=O)(=O)N3CCCCCC3)s2)cc(OC)c1OC	none (no result: Epigenetic reg, CBFb RUNX1 block)
O=c1[nH]c2cc(Br)cnc2nc1/C=C(\O)c1ccc(F)cc1	Epigenetic reg inconclusive, Vif-APOBEC3F blk 10µM
Cn1c(=O)c(NCCc2ccccc2)c2c3c(cccc31)C(=O)c1ccccc1-2	Epigenetic reg inconclusive, Vif-APOBEC3F blk inconclusive, TSG101-PTAP inh inconclusive, CBFb RUNX1 block inconclusive, MBNL1 CUG block inconclusive
CC(=O)C[n+]1cccc(Br)c1	none (no result: Epigenetic reg, Vif-APOBEC3F blk, TSG101-PTAP inh, CBFb RUNX1 block, MBNL1 CUG block)
COc1cc(/C=C2/CCC/C(=C\c3cc(O)c(OC)c(Cl)c3)C2=O)cc(Cl)c1O	Vif-A3G inh inconclusive, Epigenetic reg inconclusive, Vif-APOBEC3F blk 6.31µM
CCN(CC)C(=O)Cn1c(=O)n(CCc2ccccc2)c(=O)c2ccccc21	none (no result: TSG101-PTAP inh, CBFb RUNX1 block, MBNL1 CUG block)
C[N+]1(CC(=O)c2ccc(Br)cc2)CCOCC1	none (no result: Epigenetic reg, Vif-APOBEC3F blk, TSG101-PTAP inh, CBFb RUNX1 block, MBNL1 CUG block)
CNC(=S)N/N=C(\C)c1ccc(N2CCOCC2)cc1	Epigenetic reg inconclusive, Vif-APOBEC3F blk inconclusive, MBNL1 CUG block inconclusive
CC(=O)Nc1ccc(Nc2c3c4c(cccc4n(C)c2=O)C(=O)c2ccccc2-3)cc1	Vif-APOBEC3F blk 8.9µM, TSG101-PTAP inh inconclusive, MBNL1 CUG block inconclusive
COCCCNC(=S)N/N=C/c1ccc(OC)cc1	Vif-APOBEC3F blk 22µM
CCCCNc1c2c3c(cccc3n(C)c1=O)C(=O)c1ccccc1-2	Epigenetic reg inconclusive, Vif-APOBEC3F blk inconclusive, TSG101-PTAP inh inconclusive, CBFb RUNX1 block inconclusive, MBNL1 CUG block inconclusive
Cc1ccc(NC(=O)/C=C/c2ccc([N+](=O)[O-])s2)c(C)c1	Vif-A3G inh inconclusive, Vif-APOBEC3F blk 10µM, MBNL1 CUG block inconclusive
CC(C)/C=C1\CC/C(=C\c2ccc(N(C)C)cc2)C1=O	Vif-APOBEC3F blk inconclusive, TSG101-PTAP inh inconclusive
COc1cc2nc(N3CCCN(C)CC3)nc(OC3CCN(C)CC3)c2cc1OC	none (no result: Epigenetic reg, Vif-APOBEC3F blk, TSG101-PTAP inh, CBFb RUNX1 block, MBNL1 CUG block)
O=C(NCc1nc2ncc(Br)cc2[nH]1)c1ccccc1	none
O=C(C[N+]1(CC(O)c2ccccc2)CCOCC1)c1ccccc1 (stereo not given)	none (no result: Epigenetic reg, Vif-APOBEC3F blk, TSG101-PTAP inh, CBFb RUNX1 block, MBNL1 CUG block)
Cc1ccc(C(=O)N/N=C/c2ccc([N+](=O)[O-])s2)cc1	Vif-A3G inh inconclusive, MBNL1 CUG block inconclusive
CCOC(=O)CC1C(=O)NCCN1c1nc2ccc(C)cn2c(=O)c1/C=C1\SC(=S)N(CC(C)C)C1=O (stereo not given)	Vif-A3G inh inconclusive, Epigenetic reg 3.5µM, Vif-APOBEC3F blk inconclusive, TSG101-PTAP inh inconclusive
